The values below come from PubChem BioAssay (NCI).

Among the test systems are HCT-15 colon; HT29 colon; SNB-19 CNS; PC-3 prostate; SK-MEL-5 melanoma; UACC-62 melanoma; LOX IMVI melanoma; SK-MEL-28 melanoma; SK-MEL-2 melanoma; EKVX NSCLC; SN12C renal; UO-31 renal; ACHN renal; CAKI-1 renal; A498 renal; CCRF-CEM leukemia; MOLT-4 leukemia; U251 CNS; TK-10 renal.
What all share (assay): NCI-60 one-dose screen, 48 h (100 = growth as untreated, 0 = no growth, -100 = all killed)
Settings in all cases: 10 µM unless noted

Compounds without any hit were thinned out: in the full panel of roughly 83,000, 20% have a hit.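 Results are percent growth after 48 hours of single-concentration exposure. 100 means growth as in untreated cells, lower positive values show inhibition; negative values down to -100 show cell death.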 Unmarked numbers belong to inactive results. Activity calls are given as the source filed them. How the source made its calls: active means growth percent below 10; inactive means the rest.

Take `COc1cc(NCCCN(CC(C)C)C2CCCC2)c2ncccc2c1`: the growth with HCT-15 colon was 63.6%; with HT29 colon it was 71.8%; in the assay on SNB-19 CNS it was 84.6%; with PC-3 prostate, 59.4%; with SK-MEL-5 melanoma it was 72.2%; with UACC-62 melanoma it was 73.6%. For the same molecule, the growth in the assay on LOX IMVI melanoma was 58.7%; with SK-MEL-28 melanoma, 71.2%; with SK-MEL-2 melanoma, 100%; in the assay with EKVX NSCLC it was 89.9%; in the assay on SN12C renal, 61.9%; in the assay with UO-31 renal, 51%. The growth was 41.7% in the assay on ACHN renal; 76% in the assay on CAKI-1 renal; 37.1% in the assay on A498 renal; 54.1% in the assay on CCRF-CEM leukemia; 71% in the assay with MOLT-4 leukemia.

As for `COc1ccc(CC(C)=C(c2ccc(OCCN(C)C)cc2)c2ccc(OCCN(C)C)cc2)cc1`, the growth in the assay with HCT-15 colon was 62.8%; in the assay on HT29 colon, 39%; with SNB-19 CNS, 80.1%; in the assay with U251 CNS, 55.3%; with PC-3 prostate, 70.8%; in the assay on SK-MEL-5 melanoma, 84.2%. Also, the growth in the assay on UACC-62 melanoma was 39.1%; with LOX IMVI melanoma, 71.5%; with SK-MEL-28 melanoma, 71.5%; in the assay on SK-MEL-2 melanoma, 108%; with EKVX NSCLC it was 88.5%; in the assay with SN12C renal, 75.2%. For the same molecule, the growth in the assay with UO-31 renal is 60.6%; in the assay with TK-10 renal, 99.6%; in the assay on ACHN renal, 98%; in the assay on CAKI-1 renal, 84%; in the assay on CCRF-CEM leukemia, 17.1%; in the assay with MOLT-4 leukemia, 64.6%.

As for `CC1=NNC(=O)C1CCC(=O)N/N=C(\C)c1ccc2ccccc2c1` (configuration not stated), the growth in the assay on HCT-15 colon was 107%; with HT29 colon, 116%; with SNB-19 CNS it was 114%; in the assay on U251 CNS it was 109%; with PC-3 prostate it was 94.9%; in the assay on SK-MEL-5 melanoma, 105%. Further, the growth in the assay on UACC-62 melanoma was 97.5%; with LOX IMVI melanoma, 99.5%; in the assay with SK-MEL-28 melanoma it was 109%; in the assay on SK-MEL-2 melanoma, 102%; in the assay on EKVX NSCLC it was 154%; with SN12C renal, 102%. The growth is 84.8% in the assay on UO-31 renal; 130% in the assay with TK-10 renal; 111% with ACHN renal; 107% in the assay with CAKI-1 renal; 110% in the assay on A498 renal; 105% in the assay on CCRF-CEM leukemia. The growth in the assay with MOLT-4 leukemia is 88.9%.

In the case of `COc1ccccc1/C=C1\COc2ccc(-c3ccccc3)cc2C1=O`, the growth was 22.7% with HCT-15 colon; 5.36% (active) with HT29 colon; 69.1% with SNB-19 CNS; 17.3% in the assay on U251 CNS; 27.2% in the assay on PC-3 prostate; 27.5% with SK-MEL-5 melanoma. The growth in the assay on UACC-62 melanoma is 40.6%; in the assay on LOX IMVI melanoma, 18.7%; in the assay on SK-MEL-28 melanoma it was 57.3%; with SK-MEL-2 melanoma, 44.7%; in the assay on EKVX NSCLC, 94%; in the assay with SN12C renal, 54%. In addition, the growth was 49.3% in the assay on UO-31 renal; 52% in the assay with TK-10 renal; 60.8% in the assay on ACHN renal; 86.4% in the assay on CAKI-1 renal; 42.8% with A498 renal; -25.3% (active) in the assay with CCRF-CEM leukemia. Also, the growth in the assay on MOLT-4 leukemia was -18% (active).

`C=CCn1c(SCC(=O)Nc2ccc(C(=O)/C=C/c3cc(OC)c(OC)c(OC)c3)cc2)nnc1-c1cc(OC)c(OC)c(OC)c1`: the growth in the assay on HCT-15 colon was 0.237% (active); with HT29 colon, -34.8% (active); in the assay with SNB-19 CNS, 40.6%; with U251 CNS, 2.63% (active); in the assay on PC-3 prostate, 49.9%; in the assay with SK-MEL-5 melanoma, 31.7%. Moreover, the growth with UACC-62 melanoma was 33.7%; with LOX IMVI melanoma it was 5.43% (active); with SK-MEL-28 melanoma, 66.9%; in the assay with SK-MEL-2 melanoma it was 80.9%; in the assay with EKVX NSCLC, 51.8%; in the assay on SN12C renal it was 33.8%. The growth was 42% in the assay with UO-31 renal; 87.3% with TK-10 renal; 37.8% in the assay on ACHN renal; 55.8% in the assay on A498 renal; 1.85% (active) in the assay with CCRF-CEM leukemia; 12.3% with MOLT-4 leukemia.

As for `Clc1nc(Cl)c2ncn(CC3(Cn4cnc5c(Cl)nc(Cl)nc54)COC3)c2n1`, the growth in the assay with HCT-15 colon is -89.9% (active); with HT29 colon, -70.1% (active); in the assay on SNB-19 CNS, -99.1% (active); in the assay on U251 CNS it was -95.9% (active); in the assay on PC-3 prostate, -98.4% (active); in the assay with SK-MEL-5 melanoma, -96.2% (active). Besides, the growth with UACC-62 melanoma is -92.4% (active); in the assay on LOX IMVI melanoma, -89.2% (active); in the assay on SK-MEL-28 melanoma, -97.9% (active); in the assay on SK-MEL-2 melanoma it was -76% (active); in the assay on EKVX NSCLC it was -71.6% (active); in the assay on UO-31 renal it was -97.7% (active). Also, the growth was -93.2% (active) with TK-10 renal; -98.7% (active) with ACHN renal; -87.8% (active) with CAKI-1 renal; -88.6% (active) in the assay with A498 renal; -66.8% (active) with MOLT-4 leukemia.

In the case of `O=S(=O)(c1ccccc1)N1CCCc2ccccc21`, the growth is 99.3% with HCT-15 colon; 99.8% in the assay on HT29 colon; 97.2% with SNB-19 CNS; 90.3% in the assay on U251 CNS; 91.3% in the assay with PC-3 prostate; 102% in the assay on SK-MEL-5 melanoma. Further, the growth in the assay with UACC-62 melanoma was 91.7%; with LOX IMVI melanoma, 96.4%; with SK-MEL-28 melanoma it was 105%; in the assay on SK-MEL-2 melanoma, 103%; with EKVX NSCLC, 101%; with SN12C renal it was 98.9%. The growth with UO-31 renal is 80.4%; in the assay with ACHN renal, 99.4%; in the assay on CAKI-1 renal, 101%; with A498 renal, 77.1%; with CCRF-CEM leukemia it was 92.4%; with MOLT-4 leukemia, 94.6%.

Regarding `O=C(Nc1ccc(Nc2ncccn2)cc1)NC1C=c2ccccc2=CC1` (configuration not stated), the growth was 102% in the assay on HCT-15 colon; 103% with HT29 colon; 103% with SNB-19 CNS; 99% with U251 CNS; 108% in the assay on PC-3 prostate; 99.7% in the assay with SK-MEL-5 melanoma. Further, the growth in the assay with UACC-62 melanoma is 92.9%; in the assay with LOX IMVI melanoma, 108%; in the assay on SK-MEL-28 melanoma it was 107%; in the assay on EKVX NSCLC it was 106%; in the assay on SN12C renal it was 92.5%; with UO-31 renal, 80.5%. Besides, the growth with TK-10 renal is 112%; with ACHN renal it was 105%; in the assay with A498 renal, 96.9%; in the assay with CCRF-CEM leukemia, 90%; in the assay with MOLT-4 leukemia, 87.5%.

As to `COc1cc2nc(-c3ccc(-c4nn[nH]n4)cc3)[nH]c(=O)c2cc1OC`, the growth is 106% in the assay with HCT-15 colon; 110% in the assay on HT29 colon; 94.3% with SNB-19 CNS; 105% with U251 CNS; 131% in the assay on PC-3 prostate; 102% in the assay with SK-MEL-5 melanoma. The growth with UACC-62 melanoma was 105%; in the assay with LOX IMVI melanoma it was 97.3%; with SK-MEL-28 melanoma, 128%; with SK-MEL-2 melanoma, 122%; with EKVX NSCLC, 108%; in the assay with SN12C renal, 140%. In addition, the growth in the assay with UO-31 renal is 86.3%; in the assay with TK-10 renal, 246%; in the assay on ACHN renal, 111%; in the assay on CAKI-1 renal, -1.66% (active); in the assay with A498 renal it was 147%; in the assay with CCRF-CEM leukemia, 114%. In the assay on MOLT-4 leukemia, the growth was 95.5%.
